PubChem BioAssay (NCI)
About 83,000 compounds went through this panel and 20% of them were active in at least one assay; those are over-represented in the sample as a whole.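 The endpoint reported here, percent growth, reads 100 for growth as untreated, 0 for no net growth and -100 for all cells dead.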 Activity calls are given as the source filed them. How the source made its calls: active means growth percent below 10; inactive means the rest.

Key:
Test in all cases: NCI-60 one-dose screen, 48 h (100 = growth as untreated, 0 = no growth, -100 = all killed)
Conditions in all cases: 10 µM unless noted
DU-145 prostate = tested on: DU-145 prostate
K-562 leukemia = tested on: K-562 leukemia
MALME-3M melanoma = tested on: MALME-3M melanoma
MDA-MB-231 breast = tested on: MDA-MB-231 breast
RXF 393 renal = tested on: RXF 393 renal
SF-268 CNS = tested on: SF-268 CNS
SF-295 CNS = tested on: SF-295 CNS
SF-539 CNS = tested on: SF-539 CNS
UACC-257 melanoma = tested on: UACC-257 melanoma
M14 melanoma = tested on: M14 melanoma
HCT-15 colon = tested on: HCT-15 colon
HT29 colon = tested on: HT29 colon
SNB-75 CNS = tested on: SNB-75 CNS
SNB-19 CNS = tested on: SNB-19 CNS
U251 CNS = tested on: U251 CNS
PC-3 prostate = tested on: PC-3 prostate
SK-MEL-5 melanoma = tested on: SK-MEL-5 melanoma
UACC-62 melanoma = tested on: UACC-62 melanoma
LOX IMVI melanoma = tested on: LOX IMVI melanoma
SK-MEL-28 melanoma = tested on: SK-MEL-28 melanoma

Measured: growth

C[C@H]1[C@H](C)CC[C@]2(C(=O)N3CCN(C)CC3)CC[C@]3(C)C(=CC[C@@H]4[C@@]5(C)C/C(=C/c6cccnc6)C(=O)C(C)(C)[C@@H]5CC[C@]43C)[C@H]12
active: DU-145 prostate -81.5% | K-562 leukemia -46.3% | MALME-3M melanoma -87.3% | MDA-MB-231 breast -80.1% | RXF 393 renal -94.4% | SF-268 CNS -80.3% | SF-295 CNS -84.6% | SF-539 CNS -84.6% | UACC-257 melanoma -65.3% | M14 melanoma -81.8% | HCT-15 colon -79.8% | HT29 colon -79.3% | SNB-75 CNS -9.56% | SNB-19 CNS -95.9% | U251 CNS -96% | PC-3 prostate -79.6% | SK-MEL-5 melanoma -97.6% | UACC-62 melanoma -74.7% | LOX IMVI melanoma -97.1% | SK-MEL-28 melanoma -85.7%

COc1cccc(-c2nc3sccn3c2-c2ccnc(NCCNS(=O)(=O)c3c(Cl)cccc3Cl)c2)c1
inactive: DU-145 prostate 63% | K-562 leukemia 29.3% | MALME-3M melanoma 77.8% | MDA-MB-231 breast 76.7% | RXF 393 renal 69.9% | SF-268 CNS 26.1% | SF-295 CNS 60.7% | SF-539 CNS 85.9% | UACC-257 melanoma 85.1% | M14 melanoma 57.7% | HCT-15 colon 47.3% | HT29 colon 47.3% | SNB-75 CNS 42.8% | SNB-19 CNS 77% | U251 CNS 70.1% | PC-3 prostate 41.2% | SK-MEL-5 melanoma 26% | UACC-62 melanoma 28.6% | LOX IMVI melanoma 58.6% | SK-MEL-28 melanoma 90.4%

CNC(=O)NCC1OC(n2cnc3c(NC(=O)Nc4ccccc4)ncnc32)C2OC(C)(C)OC12 (stereo not given)
inactive: DU-145 prostate 93.7% | K-562 leukemia 90.4% | MALME-3M melanoma 75.7% | MDA-MB-231 breast 107% | RXF 393 renal 96.6% | SF-268 CNS 91.3% | SF-295 CNS 119% | SF-539 CNS 83.9% | UACC-257 melanoma 107% | M14 melanoma 88.8% | HCT-15 colon 97.5% | HT29 colon 98.5% | SNB-75 CNS 59.7% | SNB-19 CNS 85.3% | U251 CNS 94.1% | PC-3 prostate 71% | SK-MEL-5 melanoma 86.2% | UACC-62 melanoma 91.5% | LOX IMVI melanoma 100%

O=C(/C=C/C12c3ccccc3C(c3ccccc31)C1C(=O)N(c3ccccc3)C(=O)C12)c1ccccc1 (stereo not given)
inactive: K-562 leukemia 14.5% | SF-268 CNS 35.9% | UACC-257 melanoma 33.6% | M14 melanoma 14.7% | HT29 colon 15.1% | SNB-75 CNS 34.2% | SNB-19 CNS 31.2% | PC-3 prostate 21.2%
active: DU-145 prostate 5.98% | MALME-3M melanoma -38.1% | MDA-MB-231 breast -3.22% | RXF 393 renal -72.8% | SF-295 CNS -3.2% | SF-539 CNS -3.29% | HCT-15 colon -25.8% | U251 CNS 7.97% | SK-MEL-5 melanoma -67.1% | UACC-62 melanoma 1.31% | LOX IMVI melanoma -81.4%

CCN(CC)CC(O)CNc1c2ccc(Cl)cc2nc2ccc(OC)cc12 (stereo not given)
active: DU-145 prostate -26.4% | K-562 leukemia -10.3% | MALME-3M melanoma -98.4% | MDA-MB-231 breast -33.4% | RXF 393 renal -80.8% | SF-539 CNS -61.3% | UACC-257 melanoma -87% | M14 melanoma -94.2% | HCT-15 colon -6.56% | HT29 colon -4.13% | U251 CNS -28.3% | SK-MEL-5 melanoma -92.5% | LOX IMVI melanoma -64.2%
inactive: SF-268 CNS 14.8% | SF-295 CNS 10.8% | SNB-75 CNS 58.4% | SNB-19 CNS 57.3% | PC-3 prostate 16.6% | UACC-62 melanoma 64.8%

CCOC(=O)c1ccc(NC(=O)CCCN(CC)CC)cc1
inactive: DU-145 prostate 105% | K-562 leukemia 97.7% | MALME-3M melanoma 98.5% | MDA-MB-231 breast 114% | RXF 393 renal 130% | SF-268 CNS 104% | SF-295 CNS 103% | SF-539 CNS 103% | UACC-257 melanoma 108% | M14 melanoma 91.3% | HCT-15 colon 105% | HT29 colon 88.6% | SNB-75 CNS 106% | SNB-19 CNS 111% | U251 CNS 98.2% | PC-3 prostate 78.3% | SK-MEL-5 melanoma 110% | UACC-62 melanoma 104% | LOX IMVI melanoma 97.7% | SK-MEL-28 melanoma 109%

CNC(=O)c1cc(Oc2ccc3nc(NC(=O)Nc4cc(C(F)(F)F)cc(C(F)(F)F)c4)sc3c2)ccn1
active: DU-145 prostate -39.6% | K-562 leukemia -2.97% | MALME-3M melanoma -57.5% | MDA-MB-231 breast -53.1% | RXF 393 renal -24.5% | SF-268 CNS -25.6% | SF-295 CNS -81.9% | SF-539 CNS -80% | UACC-257 melanoma -50.8% | M14 melanoma -39% | HCT-15 colon -4.69% | HT29 colon -71.3% | SNB-75 CNS -71.3% | SNB-19 CNS 2.44% | U251 CNS -81.8% | PC-3 prostate -38.9% | SK-MEL-5 melanoma -47.6% | UACC-62 melanoma -63.3% | LOX IMVI melanoma -87.5%

CN1CCN(c2ccc3nc(/N=C/c4ccc5sc(-c6ccc([N+](=O)[O-])cc6)nc5c4)sc3c2)CC1
inactive: DU-145 prostate 106% | K-562 leukemia 90.6% | MALME-3M melanoma 96.7% | MDA-MB-231 breast 112% | RXF 393 renal 129% | SF-268 CNS 111% | SF-295 CNS 96% | SF-539 CNS 93.4% | UACC-257 melanoma 101% | M14 melanoma 104% | HCT-15 colon 102% | HT29 colon 103% | SNB-75 CNS 106% | SNB-19 CNS 104% | U251 CNS 93.9% | PC-3 prostate 104% | SK-MEL-5 melanoma 90.6% | UACC-62 melanoma 104% | LOX IMVI melanoma 117%

CCOC(=O)c1c(C)nc2c(c1N)/C(=C/c1ccc(OC)cc1)C(=O)N2Cc1ccc(F)cc1
active: DU-145 prostate -90.8% | K-562 leukemia 4.12% | MALME-3M melanoma -21.3% | MDA-MB-231 breast -54.7% | RXF 393 renal -78.6% | SF-268 CNS -23.6% | SF-295 CNS -1.56% | SF-539 CNS -20.5% | UACC-257 melanoma -52.7% | M14 melanoma -56% | HCT-15 colon -80.6% | HT29 colon -75.9% | SNB-75 CNS -13.7% | SNB-19 CNS -67.4% | U251 CNS -81.5% | PC-3 prostate -52.5% | SK-MEL-5 melanoma -87.9% | UACC-62 melanoma -78.2% | LOX IMVI melanoma -93.1%

CC(C)c1ccc(C(=O)OC(=O)c2ccc(C(C)C)cc2)cc1
inactive: DU-145 prostate 119% | K-562 leukemia 74.7% | MALME-3M melanoma 86.3% | MDA-MB-231 breast 116% | RXF 393 renal 98.5% | SF-268 CNS 103% | SF-295 CNS 98.9% | SF-539 CNS 108% | UACC-257 melanoma 105% | M14 melanoma 94.5% | HCT-15 colon 95.1% | HT29 colon 112% | SNB-75 CNS 88.6% | SNB-19 CNS 107% | U251 CNS 91.2% | PC-3 prostate 86.8% | SK-MEL-5 melanoma 116% | UACC-62 melanoma 99.4% | LOX IMVI melanoma 91.5% | SK-MEL-28 melanoma 115%

CCc1c(C(=O)N[C@@H]2c3cc(Cl)ccc3CC[C@@H]2O)[nH]c(C)c1C(C)=O
inactive: DU-145 prostate 94.5% | K-562 leukemia 69.7% | MALME-3M melanoma 110% | MDA-MB-231 breast 84.2% | RXF 393 renal 92.3% | SF-268 CNS 73.2% | SF-295 CNS 64.7% | SF-539 CNS 67% | UACC-257 melanoma 80.2% | M14 melanoma 87.4% | HCT-15 colon 41.1% | HT29 colon 66.9% | SNB-75 CNS 76.4% | SNB-19 CNS 97.2% | U251 CNS 48.4% | PC-3 prostate 49.8% | SK-MEL-5 melanoma 45% | UACC-62 melanoma 69.7% | LOX IMVI melanoma 50.9% | SK-MEL-28 melanoma 81.5%

O=C(Nc1ccccc1Cl)OCCN1CCOCC1
inactive: DU-145 prostate 109% | K-562 leukemia 90.6% | MALME-3M melanoma 114% | MDA-MB-231 breast 111% | RXF 393 renal 114% | SF-268 CNS 107% | SF-295 CNS 103% | SF-539 CNS 105% | UACC-257 melanoma 105% | M14 melanoma 90.7% | HCT-15 colon 102% | HT29 colon 75.9% | SNB-75 CNS 111% | SNB-19 CNS 103% | U251 CNS 103% | PC-3 prostate 77.5% | SK-MEL-5 melanoma 108% | UACC-62 melanoma 101% | LOX IMVI melanoma 102%

CCN(CC)CCCC(C)NCc1ccccc1 (stereo not given)
inactive: DU-145 prostate 97.8% | K-562 leukemia 118% | MALME-3M melanoma 91.1% | MDA-MB-231 breast 105% | RXF 393 renal 135% | SF-268 CNS 100% | SF-295 CNS 101% | SF-539 CNS 102% | UACC-257 melanoma 102% | M14 melanoma 91.4% | HCT-15 colon 101% | HT29 colon 83.4% | SNB-75 CNS 99.8% | SNB-19 CNS 101% | U251 CNS 99.2% | PC-3 prostate 91.2% | SK-MEL-5 melanoma 108% | UACC-62 melanoma 97.5% | LOX IMVI melanoma 100%

COc1ccc(O)c(-c2cc(-c3ccccc3)c(C#N)c(=O)[nH]2)c1
inactive: DU-145 prostate 102% | K-562 leukemia 68.9% | MALME-3M melanoma 112% | MDA-MB-231 breast 89.9% | RXF 393 renal 104% | SF-268 CNS 103% | SF-295 CNS 95.2% | SF-539 CNS 98.1% | UACC-257 melanoma 85% | M14 melanoma 94.9% | HCT-15 colon 100% | HT29 colon 118% | SNB-75 CNS 93.8% | SNB-19 CNS 103% | U251 CNS 73.4% | PC-3 prostate 78.3% | SK-MEL-5 melanoma 73.7% | UACC-62 melanoma 86.1% | LOX IMVI melanoma 64.3%

C/C(=N\NC(=O)Cn1c(-c2ccc(S(C)(=O)=O)cc2)nc2cc(Cl)ccc21)c1ccc(Cl)cc1
inactive: DU-145 prostate 90% | K-562 leukemia 62.9% | MALME-3M melanoma 90.3% | MDA-MB-231 breast 73.4% | RXF 393 renal 79.3% | SF-268 CNS 72.4% | SF-295 CNS 81.1% | SF-539 CNS 83.1% | UACC-257 melanoma 79.2% | M14 melanoma 81% | HCT-15 colon 77% | HT29 colon 79.7% | SNB-75 CNS 69.7% | SNB-19 CNS 84.3% | U251 CNS 79.7% | PC-3 prostate 49.2% | SK-MEL-5 melanoma 84.2% | UACC-62 melanoma 76.2% | LOX IMVI melanoma 89.4%
